Measured values taken from PubChem BioAssay AID1159580 (chemical genetic matrix, 2015).
The campaign covered roughly 5,500 compounds. About 2,000 (36%) were called active. Another 18% or so got no clear call; they are omitted. Rule as the data show it: active = normalized growth mostly below about 0.91 (no sharp cut-off); inconclusive = no clear call, values can overlap the other calls; inactive = mostly above about 0.92. This is one part of the list.

Assay: chemical genetic growth profiling, strain panel (AID 1159580);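 also: tested at 20 µM; growth read once vehicle control cultures reached saturation at 30 °C; 1 = growth at the plate median or of vehicle wells; lower values mean less growth of the strain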
Conditions: growth OD

Measured: normalized growth

Cc1cc(=O)n(-c2ccccc2)n1C
inactive: S. cerevisiae deletion strains, locus YJR066W, strain TOR1, active compounds read low 0.984 | S. cerevisiae deletion strains, locus YJR075W, strain HOC1, active compounds read low 1 | S. cerevisiae deletion strains, locus YKL009W, strain mrt4, active compounds read low 1 | S. cerevisiae deletion strains, locus YKL068W, active compounds read low 1 | S. cerevisiae deletion strains, locus YKL085W, strain MDH1 (second series), active compounds read low 0.987 | S. cerevisiae deletion strains, locus YKL085W, strain MDH1, active compounds read low 0.987 | S. cerevisiae deletion strains, locus YKL160W, strain elf1, active compounds read low 0.936 | S. cerevisiae deletion strains, locus YKR001C, strain vps1, active compounds read low 1.02 | S. cerevisiae deletion strains, locus YKR026C, strain gcn3, active compounds read low 1 | S. cerevisiae deletion strains, locus YKR091W, strain srl3, active compounds read low 0.99 | S. cerevisiae deletion strains, locus YLL001W, strain dnm1, active compounds read low 0.921 | S. cerevisiae deletion strains, locus YLL026W, active compounds read low 1 | S. cerevisiae deletion strains, locus YLL041C, strain sdh2, active compounds read low 0.991 | S. cerevisiae deletion strains, locus YLR027C, strain aat2, active compounds read low 1 | S. cerevisiae deletion strains, locus YLR039C, strain RIC1, active compounds read low 1.04 | S. cerevisiae deletion strains, locus YLR058C, strain SHM2, active compounds read low 1 | S. cerevisiae deletion strains, locus YLR102C, strain apc9, active compounds read low 0.991 | S. cerevisiae deletion strains, locus YLR113W, strain HOG1, active compounds read low 0.981 | S. cerevisiae deletion strains, locus YLR221C, strain rsa3, active compounds read low 0.976 | S. cerevisiae deletion strains, locus YLR258W, strain gsy2, active compounds read low 1.07 | S. cerevisiae deletion strains, locus YLR262C, strain YPT6 (second series), active compounds read low 0.967 | S. cerevisiae deletion strains, locus YLR262C, strain YPT6, active compounds read low 1.07 | S. cerevisiae deletion strains, locus YLR268W, strain sec22, active compounds read low 0.992 | S. cerevisiae deletion strains, locus YLR320W, strain mms22, active compounds read low 0.96 | S. cerevisiae deletion strains, locus YLR330W, strain CHS5, active compounds read low 1.01 | S. cerevisiae deletion strains, locus YLR342W, strain FKS1 (second series), active compounds read low 1.02 | S. cerevisiae deletion strains, locus YLR342W, strain FKS1, active compounds read low 0.99 | S. cerevisiae deletion strains, locus YLR357W, strain rsc2, active compounds read low 0.988 | S. cerevisiae deletion strains, locus YLR370C, strain arc18, active compounds read low 0.991 | S. cerevisiae deletion strains, locus YLR371W, strain rom2, active compounds read low 0.987 | S. cerevisiae deletion strains, locus YLR384C, strain iki3, active compounds read low 1 | S. cerevisiae deletion strains, locus YLR418C, strain cdc73, active compounds read low 0.995 | S. cerevisiae deletion strains, locus YML016C, strain PPZ1, active compounds read low 1.01 | S. cerevisiae deletion strains, locus YML032C, strain rad52, active compounds read low 0.993 | S. cerevisiae deletion strains, locus YML120C, strain ndi1, active compounds read low 0.97 | S. cerevisiae deletion strains, locus YML124C, strain tub3, active compounds read low 0.984 | S. cerevisiae deletion strains, locus YMR058W, strain fet3, active compounds read low 0.99 | S. cerevisiae deletion strains, locus YMR078C, strain ctf18, active compounds read low 0.975 | S. cerevisiae deletion strains, locus YMR125W, strain sto1, active compounds read low 0.935 | S. cerevisiae deletion strains, locus YMR129W, active compounds read low 0.998 | S. cerevisiae deletion strains, locus YMR205C, strain PFK2, active compounds read low 0.946 | S. cerevisiae deletion strains, locus YMR223W, strain ubp8, active compounds read low 0.99 | S. cerevisiae deletion strains, locus YMR231W, strain pep5, active compounds read low 0.997 | S. cerevisiae deletion strains, locus YMR307W, strain GAS1, active compounds read low 1.09 | S. cerevisiae deletion strains, locus YNL067W, strain RPL9B, active compounds read low 0.995 | S. cerevisiae deletion strains, locus YNL071W, strain lat1, active compounds read low 0.992 | S. cerevisiae deletion strains, locus YNL128W, strain TEP1, active compounds read low 1.01 | S. cerevisiae deletion strains, locus YNL153C, strain GIM3, active compounds read low 0.991 | S. cerevisiae deletion strains, locus YNL183C, strain NPR1, active compounds read low 0.987 | S. cerevisiae deletion strains, locus YNL209W, strain ssb2, active compounds read low 0.994 | S. cerevisiae deletion strains, locus YNL233W, strain BNI4, active compounds read low 0.989 | S. cerevisiae deletion strains, locus YNL248C, strain rpa49, active compounds read low 0.952 | S. cerevisiae deletion strains, locus YNL250W, strain rad50, active compounds read low 1 | S. cerevisiae deletion strains, locus YNL271C, strain bni1, active compounds read low 0.989 | S. cerevisiae deletion strains, locus YNL298W, strain CLA4, active compounds read low 1.01 | S. cerevisiae deletion strains, locus YNL307C, strain MCK1, active compounds read low 0.991 | S. cerevisiae deletion strains, locus YNL322C, strain KRE1 (second series), active compounds read low 0.991 | S. cerevisiae deletion strains, locus YNR049C, strain mso1, active compounds read low 1 | S. cerevisiae deletion strains, locus YNR052C, strain pop2, active compounds read low 0.982 | S. cerevisiae deletion strains, locus YOL006C, strain TOP1, active compounds read low 0.961 | S. cerevisiae deletion strains, locus YOL012C, strain htz1 1.68 | S. cerevisiae deletion strains, locus YOL147C, strain pex11, active compounds read low 0.989 | S. cerevisiae deletion strains, locus YOR001W, strain rrp6, active compounds read low 1.05 | S. cerevisiae deletion strains, locus YOR061W, strain CKA2, active compounds read low 1.02 | S. cerevisiae deletion strains, locus YOR069W, strain VPS5, active compounds read low 1.01 | S. cerevisiae deletion strains, locus YOR070C, strain gyp1, active compounds read low 0.999 | S. cerevisiae deletion strains, locus YOR080W, strain dia2, active compounds read low 0.999 | S. cerevisiae deletion strains, locus YOR083W, strain WHI5, active compounds read low 0.949 | S. cerevisiae deletion strains, locus YOR106W, strain vam3, active compounds read low 0.957 | S. cerevisiae deletion strains, locus YOR136W, strain idh2, active compounds read low 0.986 | S. cerevisiae deletion strains, locus YOR144C, strain elg1, active compounds read low 0.995 | S. cerevisiae deletion strains, locus YOR184W, strain ser1, active compounds read low 1.01 | S. cerevisiae deletion strains, locus YOR231W, strain MKK1, active compounds read low 1.04 | S. cerevisiae deletion strains, locus YOR265W, strain rbl2, active compounds read low 0.994 | S. cerevisiae deletion strains, locus YOR270C, strain vph1, active compounds read low 0.964 | S. cerevisiae deletion strains, locus YOR290C, strain snf2, active compounds read low 0.945 | S. cerevisiae deletion strains, locus YOR316C, strain cot1, active compounds read low 0.985 | S. cerevisiae deletion strains, locus YPL051W, strain arl3, active compounds read low 0.98 | S. cerevisiae deletion strains, locus YPL078C, strain atp4, active compounds read low 0.936 | S. cerevisiae deletion strains, locus YPL106C, strain sse1, active compounds read low 0.981 | S. cerevisiae deletion strains, locus YPL240C, strain hsp82, active compounds read low 1.01 | S. cerevisiae deletion strains, locus YPL256C, strain CLN2, active compounds read low 0.999 | S. cerevisiae deletion strains, locus YPR119W, strain clb2, active compounds read low 0.982 | S. cerevisiae deletion strains, locus YPR141C, strain kar3, active compounds read low 0.995 | S. cerevisiae deletion strains, locus YPR163C, strain tif3, active compounds read low 0.992 | S. cerevisiae deletion strains, locus YPR167C, strain met16, active compounds read low 0.984 | S. cerevisiae deletion strains, strain wtn01, active compounds read low 0.979 | S. cerevisiae strains, strain wild type, active compounds read low 1.01
